Measured values taken from PubChem BioAssay AID1578 (Sanford-Burnham Center for Chemical Genomics, 2009).
Several values for one entry are separate records, joined by “and”; a condition that tells them apart may be missing. Equal entries are not always repeated. In all, about 290,000 compounds went through this assay and about 3,000 (1%) were called active. Only a selection was taken, and actives are over-represented in it overall. A number with no mark means an inactive call. Rule as the data show it: active = inhibition mostly above about 36% (no sharp cut-off); inactive = mostly below about 34%.

Assay: inhibition of NOD1-driven NF-kB reporter – cell-based, luminescence, uHTS, primary screen (AID 1578);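 also: HEK-293T reporter cells stimulated with the NOD1 agonist gamma-tri-DAP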
Settings: NOD1-driven NF-kB luciferase reporter cells, at 4 µM, active compounds read high

| SMILES | inhibition |
| --- | --- |
| CCCCOP(=O)(OCCCC)/C(C#N)=C(/C)O | -14.2% |
| CC12CC[C@H]3[C@@H](CCC4(O)C[C@H](O)CCC34/C=N/NC(=O)c3ccc(O)cc3)C1(O)CCC2C1=CC(=O)OC1 (some centres not stated) | -7.5% |
| Cc1ccc(OCC(=O)N2CCN(C3CCC(c4ccccc4)CC3)CC2)cc1 (configuration not stated) | -32.4% |
| Cc1c(N=Nc2c(O)[nH]c(=S)[nH]c2=O)c(=O)n(-c2ccccc2)n1C | 12.7% |
| O=C1NC(c2cccnc2)Nc2sc3c(c21)CCCC3 (configuration not stated) | -24.5% |
| COC(=O)C(C)Oc1cc(C)cc2oc(=O)c3c(c12)CCCC3 (configuration not stated) | -9.2% |
| COC(=O)C1CN(C#N)N(c2ccc(Cl)cc2)C12c1ccccc1-c1ccccc12 (configuration not stated) | -10.3% |
| Cc1ccc(N2C(=O)CC(=O)NC2=O)cc1 | -5.6% |
| O=S(=O)(c1ccc(Cl)cc1Cl)N1CCCC1c1cccnc1 (configuration not stated) | -4.1% |
| COc1ccc(N=Cc2c(O)n(C)c(=O)n(C)c2=O)cc1 | -13.4% |
| O=C1NC(=S)NC(=O)C1=Cc1cccc2cc3ccccc3cc12 | 59.4% (active) |
| CC1CCC(C(C)C)C(OC(=O)COC(=O)c2ccccc2N)C1 (configuration not stated) | 79.2% (active) |
| CNS(=O)(=O)c1ccc(N=Cc2c(O)n(-c3cccc(C)c3)c(=O)[nH]c2=O)cc1 | -26.7% |
| CC(=O)c1c(O)n(-c2cccc(Cl)c2)c(=O)[nH]c1=O (tested in a mixture with another compound) | 1.2% |
| O=C1NC(=O)C(=Cc2ccc3ccccc3c2)C(=O)N1 | -4.2% |
| O=C1NC(=O)N(c2ccccc2)C(=O)/C1=C/c1ccoc1 | -13.5% |
| CC(C)n1c(=O)c(C=Nc2ccc(S(N)(=O)=O)cc2)c(O)n(Cc2ccco2)c1=O | -37.7% |
| Cc1ccccc1NC(=O)CCl | 18.4% |
| O=C1NC(=O)N(Cc2ccccc2)C(=O)/C1=C\C=C\c1ccco1 | 61.5% (active) |

| SMILES | inhibition |
| --- | --- |
| COc1cccc([C@@]2(O)CCCC[C@@H]2CN(C)C)c1 | -1.9% and 1.4% |
| CCC1(OC(=O)CN)C(=O)OCc2c1cc1n(c2=O)Cc2cc3ccccc3nc2-1 (configuration not stated) | 71.2% (active) |
| CCCCN1C(=O)/C(=C/C=C/c2ccco2)C(=O)NC1=S | -32.6% |
| N#CC(C#N)=NNc1ccc(-n2ccc(C(F)(F)F)n2)cc1 | 36.7% (active) |
| Cc1cccc(N2C(=O)NC(=O)/C(=C\C=C\c3ccco3)C2=O)c1 | -6.1% |
| C=CCn1c(O)c(C(CC)=NCCc2ccccc2)c(=O)[nH]c1=O | -24.2% |
| O=C(NC(Cc1cnc[nH]1)C(=O)O)c1ccccc1 (configuration not stated) | -20.8% |
| C=C(C)Cn1c(=O)n(CC2CS2)c2ccccc21 (configuration not stated) | 8.9% |
| COC(=O)C1=Nc2ccccc2/C1=C\c1c(O)n(-c2ccc(Br)cc2)c(=O)[nH]c1=O | 56.2% |
| COc1ccccc1N1CCN(Cc2ccccc2Cl)CC1 | -17.2% |
| Cc1nn(Cc2ccccc2)c(Cl)c1C(=O)OCC(=O)Nc1cccc2ccccc12 | -17.7% |
| CC(C)n1c(O)c(C2c3cc(Cl)ccc3Oc3[nH]c(=O)n(C(C)C)c(=O)c32)c(=O)[nH]c1=O (configuration not stated) | 61.3% (active) |
| C/C(=N\N1CCCCCC1)c1c(O)n(C2CCCCC2)c(=O)[nH]c1=O | -7.2% |
| O=[N+]([O-])c1ccccc1CNCCc1c[nH]c2ccccc12 | -15.3% |
| CCC(C)C12CN3CCN(CC(C)(C3)C1=O)C2 (configuration not stated) | 4.3% |
| CC1CCC(C(C)C)C(OP(N)(=O)c2ccccc2)C1 (configuration not stated) | 12.7% |
| CC12CC[C@H]3[C@@H](CCC4(O)C[C@H](O)CCC34/C=N/NC(=O)c3ccccc3Cl)C1(O)CCC2C1=CC(=O)OC1 (some centres not stated) | 3% |
| c1ccc(-c2nc(N3CCOCC3)s[n+]2-c2ccccc2)cc1 | -49.7% |
| CCCCC(CC)COCCCN=Cc1c(O)[nH]c(=S)[nH]c1=O (configuration not stated) | 34.9% (active) |

| SMILES | inhibition |
| --- | --- |
| O=C(/C=C/c1ccc2c(c1)OCO2)c1c(O)n(CCC2=CCCCC2)c(=O)[nH]c1=O | 34.4% |
| CC(=O)c1cn(Cc2ccccc2C#N)c2ccccc12 | 78% (active) |
| C/C1=C\[C@@H](C)C/C=C/[C@H]2[C@@H]3O[C@]3(C)[C@@H](C)[C@H]3[C@H](Cc4c[nH]c5ccccc45)NC(=O)[C@]32C(=O)/C=C/C(=O)[C@@H]1O | -3.4% |
| CN(C)c1ccc(C(=O)N/N=C/C23CC[C@@H](O)CC2(O)CC[C@@H]2[C@@H]3CCC3(C)C(C4=CC(=O)OC4)CCC23O)cc1 (some centres not stated) | 45% (active) |
| Cc1cc(N2CCCC2)ccc1C=C(C#N)C#N | -24.7% |
| Cc1nc2cc(C(F)(F)F)ccc2n1C1CCN(Cc2nnnn2Cc2ccc3c(c2)OCO3)CC1 | 62.6% (active) |
| CN1C(=O)/C(=C/C=C/c2ccco2)C(=O)NC1=S | -4.7% |
| O=[N+]([O-])c1ccc(C2[C@H]3C(c4ccccc4)=NC4(CCCC4)N23)cc1 (some centres not stated) | -19.9% |
| CC(C)C(=O)c1cn(Cc2ccccc2C#N)c2ccccc12 | -11.1% |
| O=c1cccc2n1CC1CC2CN(C(c2cccc(F)c2)c2sc3ncnn3c2O)C1 (configuration not stated) | -12.7% |
| C=CCn1c(O)c(C(CC)=Nc2cccc(C(=O)O)c2)c(=O)[nH]c1=O | 5.1% |
| O=[N+]([O-])c1ccc(N2CCNCC2)cc1Sc1ccccn1 | -12.4% |
| COc1ccc(-n2nc(C(=O)NCC(=O)N3CCC4(CC3)OCCO4)c3ccccc3c2=O)cc1 | -47.4% |
| CCC(=O)c1cn(Cc2ccccc2C#N)c2ccccc12 | 8.5% |
| CN1C(=O)C(=Cc2cn(CC#N)c3ccccc23)C(=O)N(C)C1=O | 1.8% |
| COC(=O)c1ccc(NC(=O)CSc2nc3ccc(N4C(=O)C5C6C=CC(C6)C5C4=O)cc3s2)cc1 (configuration not stated) | 104% (active) |
| COc1ccc(C(=O)N/N=C/C23CC[C@@H](O)CC2(O)CC[C@@H]2[C@@H]3CCC3(C)C(C4=CC(=O)OC4)CCC23O)cc1 (some centres not stated) | 12.5% |
| O=[N+]([O-])c1ccc(N2CCNCC2)cc1N1CCCCCC1 | -7.5% |
| CCCCCCNC(=O)N[C@@H](Cc1ccc(O)cc1)C(=O)NCCC[C@H]1CN2C(=NC[C@H]2C)N1CC1CCC1 | 2.9% |
